Results reported in the supplement of paper PMC11732987, “Enantioselective OTUD7B fragment discovery through chemoproteomics screening and high-throughput optimisation” (Communications Chemistry, 2025).

What was measured:
Test in all cases: log2 ratio of Biotin-Ahx-Ub-VS probe labelling (fragment/DMSO); higher = less target engagement (more negative = stronger competition), active = hit call of the paper (q ≤ 0.05, log2 ratio ≤ -1)
Details in all cases: compound concentration: 200 uM; treatment time: 3 h
[1] = molecular target: T1, USP19 (UniProt O94966)
T1 sequence (whole entry): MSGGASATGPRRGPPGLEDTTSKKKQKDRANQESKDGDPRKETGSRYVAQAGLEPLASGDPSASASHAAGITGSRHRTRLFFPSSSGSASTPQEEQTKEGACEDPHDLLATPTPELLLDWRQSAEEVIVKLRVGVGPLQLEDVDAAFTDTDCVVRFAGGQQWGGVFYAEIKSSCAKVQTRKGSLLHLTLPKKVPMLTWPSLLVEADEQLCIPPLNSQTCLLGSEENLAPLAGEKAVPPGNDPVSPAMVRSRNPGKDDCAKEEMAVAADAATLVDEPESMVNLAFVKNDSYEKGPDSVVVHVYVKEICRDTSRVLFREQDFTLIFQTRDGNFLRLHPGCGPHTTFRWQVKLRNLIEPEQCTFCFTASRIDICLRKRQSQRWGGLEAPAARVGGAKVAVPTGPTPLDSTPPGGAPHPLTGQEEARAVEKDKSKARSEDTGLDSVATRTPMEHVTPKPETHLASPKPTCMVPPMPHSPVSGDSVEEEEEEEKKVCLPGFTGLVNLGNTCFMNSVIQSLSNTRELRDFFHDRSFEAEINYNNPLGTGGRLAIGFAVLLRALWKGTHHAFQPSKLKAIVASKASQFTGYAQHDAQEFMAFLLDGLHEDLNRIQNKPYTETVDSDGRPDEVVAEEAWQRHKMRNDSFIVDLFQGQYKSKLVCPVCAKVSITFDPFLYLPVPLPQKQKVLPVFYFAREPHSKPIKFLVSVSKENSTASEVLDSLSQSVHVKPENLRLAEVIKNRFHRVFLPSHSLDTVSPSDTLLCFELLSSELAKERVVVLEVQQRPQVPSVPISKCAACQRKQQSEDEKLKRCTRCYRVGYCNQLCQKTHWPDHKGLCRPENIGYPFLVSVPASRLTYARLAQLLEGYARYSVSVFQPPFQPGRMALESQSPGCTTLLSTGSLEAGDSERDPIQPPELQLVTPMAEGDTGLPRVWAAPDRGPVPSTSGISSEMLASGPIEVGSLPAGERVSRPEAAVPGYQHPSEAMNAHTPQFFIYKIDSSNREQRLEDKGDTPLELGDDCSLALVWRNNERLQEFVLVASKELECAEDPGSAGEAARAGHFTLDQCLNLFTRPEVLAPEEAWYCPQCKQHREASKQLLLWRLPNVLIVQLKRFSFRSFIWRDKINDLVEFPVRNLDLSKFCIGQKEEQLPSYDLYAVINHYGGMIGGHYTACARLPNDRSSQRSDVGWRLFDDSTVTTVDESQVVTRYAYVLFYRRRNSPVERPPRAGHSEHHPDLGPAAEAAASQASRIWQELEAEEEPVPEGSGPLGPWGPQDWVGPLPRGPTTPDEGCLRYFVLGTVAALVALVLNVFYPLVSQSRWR
Procedure, shortened: (§1)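 HEK293T lysate, 495 µg per sample in Tris/CHAPS/IGEPAL buffer with protease inhibitors, was treated in triplicate with fragment at 200 µM or vehicle for 3 h and then with Biotin-Ahx-Ub-VS at 0.5 µM final for 1 h. Labelled DUBs were NeutrAvidin-enriched, digested with LysC and trypsin, and run by diaPASEF LC-MS/MS. Spectronaut label-free quantities were global-median-normalised, and values are average log2 fragment/vehicle ratios by unpaired t-test on proteins with ≥2 unique peptides.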

[2] = molecular target: T2, USP22 (UniProt Q9UPT9)
T2 sequence (whole entry): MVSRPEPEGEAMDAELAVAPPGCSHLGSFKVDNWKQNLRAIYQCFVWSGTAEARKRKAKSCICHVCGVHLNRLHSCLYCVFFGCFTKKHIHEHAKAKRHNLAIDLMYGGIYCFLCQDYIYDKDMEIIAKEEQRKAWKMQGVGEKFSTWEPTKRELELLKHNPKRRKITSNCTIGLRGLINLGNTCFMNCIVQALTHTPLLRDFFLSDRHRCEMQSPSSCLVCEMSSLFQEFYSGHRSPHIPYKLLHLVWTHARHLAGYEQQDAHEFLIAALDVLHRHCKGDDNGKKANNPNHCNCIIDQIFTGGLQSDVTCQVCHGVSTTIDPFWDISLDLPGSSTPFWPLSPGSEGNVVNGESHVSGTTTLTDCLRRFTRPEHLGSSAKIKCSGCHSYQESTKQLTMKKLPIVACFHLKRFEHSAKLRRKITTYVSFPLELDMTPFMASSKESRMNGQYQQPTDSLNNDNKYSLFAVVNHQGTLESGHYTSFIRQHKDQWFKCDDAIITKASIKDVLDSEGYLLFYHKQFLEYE
Procedure, shortened: as §1

[3] = molecular target: USP24 (UniProt Q9UPU5)
Procedure, shortened: as §1

[4] = molecular target: T3, USP25 (UniProt Q9UHP3)
T3 sequence (whole entry): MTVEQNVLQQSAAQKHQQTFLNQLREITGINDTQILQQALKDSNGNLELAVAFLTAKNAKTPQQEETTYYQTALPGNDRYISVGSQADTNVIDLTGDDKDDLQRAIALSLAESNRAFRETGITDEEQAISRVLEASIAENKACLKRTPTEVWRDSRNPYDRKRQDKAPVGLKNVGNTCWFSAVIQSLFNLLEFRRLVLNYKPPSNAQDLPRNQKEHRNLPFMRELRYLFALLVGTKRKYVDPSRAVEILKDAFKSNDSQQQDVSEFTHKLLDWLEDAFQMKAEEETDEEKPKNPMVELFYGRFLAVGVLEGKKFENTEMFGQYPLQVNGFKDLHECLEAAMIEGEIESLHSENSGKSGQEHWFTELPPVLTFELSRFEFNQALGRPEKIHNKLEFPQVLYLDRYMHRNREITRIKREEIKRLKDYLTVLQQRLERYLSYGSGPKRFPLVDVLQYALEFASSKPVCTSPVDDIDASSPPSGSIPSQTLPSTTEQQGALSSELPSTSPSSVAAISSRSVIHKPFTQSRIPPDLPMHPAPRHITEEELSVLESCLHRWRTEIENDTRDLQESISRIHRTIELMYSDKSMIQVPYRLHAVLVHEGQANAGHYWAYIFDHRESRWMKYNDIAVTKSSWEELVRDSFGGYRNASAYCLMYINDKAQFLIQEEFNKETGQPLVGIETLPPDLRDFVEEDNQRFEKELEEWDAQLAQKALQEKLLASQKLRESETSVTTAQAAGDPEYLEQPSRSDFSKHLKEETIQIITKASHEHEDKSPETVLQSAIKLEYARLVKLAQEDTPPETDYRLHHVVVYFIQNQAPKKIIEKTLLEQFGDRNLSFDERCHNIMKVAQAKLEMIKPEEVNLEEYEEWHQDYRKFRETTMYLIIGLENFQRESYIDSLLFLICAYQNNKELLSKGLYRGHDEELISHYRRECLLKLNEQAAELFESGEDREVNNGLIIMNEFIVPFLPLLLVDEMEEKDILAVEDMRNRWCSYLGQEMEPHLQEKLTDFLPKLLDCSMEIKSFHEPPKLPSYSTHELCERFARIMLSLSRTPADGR
Procedure, shortened: as §1

[5] = molecular target: T4, USP28 (UniProt Q96RU2)
T4 sequence (whole entry): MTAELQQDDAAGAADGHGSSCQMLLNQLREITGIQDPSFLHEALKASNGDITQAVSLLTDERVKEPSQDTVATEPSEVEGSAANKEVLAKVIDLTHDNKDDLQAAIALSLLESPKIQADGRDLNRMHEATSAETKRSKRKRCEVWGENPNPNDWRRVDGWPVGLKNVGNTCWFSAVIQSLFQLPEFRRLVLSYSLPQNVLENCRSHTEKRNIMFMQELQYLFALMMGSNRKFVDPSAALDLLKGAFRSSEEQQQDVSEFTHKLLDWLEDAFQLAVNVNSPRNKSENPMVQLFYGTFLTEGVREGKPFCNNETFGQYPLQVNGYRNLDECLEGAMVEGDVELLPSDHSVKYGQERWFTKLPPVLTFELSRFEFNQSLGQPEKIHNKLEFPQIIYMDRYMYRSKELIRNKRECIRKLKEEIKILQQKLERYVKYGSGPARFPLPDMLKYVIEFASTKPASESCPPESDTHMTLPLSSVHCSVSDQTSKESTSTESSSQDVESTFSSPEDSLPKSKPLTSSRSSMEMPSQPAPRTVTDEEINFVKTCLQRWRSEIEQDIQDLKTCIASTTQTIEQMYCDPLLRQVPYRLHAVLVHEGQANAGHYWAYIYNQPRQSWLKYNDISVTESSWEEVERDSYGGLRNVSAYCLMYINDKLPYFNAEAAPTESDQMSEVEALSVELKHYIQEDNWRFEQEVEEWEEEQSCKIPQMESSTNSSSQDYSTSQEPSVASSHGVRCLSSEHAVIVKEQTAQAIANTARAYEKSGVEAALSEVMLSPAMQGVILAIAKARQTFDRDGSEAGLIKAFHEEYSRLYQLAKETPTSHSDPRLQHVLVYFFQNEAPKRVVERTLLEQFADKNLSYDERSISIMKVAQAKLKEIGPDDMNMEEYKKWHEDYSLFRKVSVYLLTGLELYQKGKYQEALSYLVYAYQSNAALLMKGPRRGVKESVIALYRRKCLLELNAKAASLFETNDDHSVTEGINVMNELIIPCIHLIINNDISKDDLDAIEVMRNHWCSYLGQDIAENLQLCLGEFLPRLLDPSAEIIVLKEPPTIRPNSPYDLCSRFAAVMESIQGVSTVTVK
Procedure, shortened: as §1

Measured: log2 ratio of Biotin-Ahx-Ub-VS probe labelling

Chain of USP24 (Q9UPU5 whole entry): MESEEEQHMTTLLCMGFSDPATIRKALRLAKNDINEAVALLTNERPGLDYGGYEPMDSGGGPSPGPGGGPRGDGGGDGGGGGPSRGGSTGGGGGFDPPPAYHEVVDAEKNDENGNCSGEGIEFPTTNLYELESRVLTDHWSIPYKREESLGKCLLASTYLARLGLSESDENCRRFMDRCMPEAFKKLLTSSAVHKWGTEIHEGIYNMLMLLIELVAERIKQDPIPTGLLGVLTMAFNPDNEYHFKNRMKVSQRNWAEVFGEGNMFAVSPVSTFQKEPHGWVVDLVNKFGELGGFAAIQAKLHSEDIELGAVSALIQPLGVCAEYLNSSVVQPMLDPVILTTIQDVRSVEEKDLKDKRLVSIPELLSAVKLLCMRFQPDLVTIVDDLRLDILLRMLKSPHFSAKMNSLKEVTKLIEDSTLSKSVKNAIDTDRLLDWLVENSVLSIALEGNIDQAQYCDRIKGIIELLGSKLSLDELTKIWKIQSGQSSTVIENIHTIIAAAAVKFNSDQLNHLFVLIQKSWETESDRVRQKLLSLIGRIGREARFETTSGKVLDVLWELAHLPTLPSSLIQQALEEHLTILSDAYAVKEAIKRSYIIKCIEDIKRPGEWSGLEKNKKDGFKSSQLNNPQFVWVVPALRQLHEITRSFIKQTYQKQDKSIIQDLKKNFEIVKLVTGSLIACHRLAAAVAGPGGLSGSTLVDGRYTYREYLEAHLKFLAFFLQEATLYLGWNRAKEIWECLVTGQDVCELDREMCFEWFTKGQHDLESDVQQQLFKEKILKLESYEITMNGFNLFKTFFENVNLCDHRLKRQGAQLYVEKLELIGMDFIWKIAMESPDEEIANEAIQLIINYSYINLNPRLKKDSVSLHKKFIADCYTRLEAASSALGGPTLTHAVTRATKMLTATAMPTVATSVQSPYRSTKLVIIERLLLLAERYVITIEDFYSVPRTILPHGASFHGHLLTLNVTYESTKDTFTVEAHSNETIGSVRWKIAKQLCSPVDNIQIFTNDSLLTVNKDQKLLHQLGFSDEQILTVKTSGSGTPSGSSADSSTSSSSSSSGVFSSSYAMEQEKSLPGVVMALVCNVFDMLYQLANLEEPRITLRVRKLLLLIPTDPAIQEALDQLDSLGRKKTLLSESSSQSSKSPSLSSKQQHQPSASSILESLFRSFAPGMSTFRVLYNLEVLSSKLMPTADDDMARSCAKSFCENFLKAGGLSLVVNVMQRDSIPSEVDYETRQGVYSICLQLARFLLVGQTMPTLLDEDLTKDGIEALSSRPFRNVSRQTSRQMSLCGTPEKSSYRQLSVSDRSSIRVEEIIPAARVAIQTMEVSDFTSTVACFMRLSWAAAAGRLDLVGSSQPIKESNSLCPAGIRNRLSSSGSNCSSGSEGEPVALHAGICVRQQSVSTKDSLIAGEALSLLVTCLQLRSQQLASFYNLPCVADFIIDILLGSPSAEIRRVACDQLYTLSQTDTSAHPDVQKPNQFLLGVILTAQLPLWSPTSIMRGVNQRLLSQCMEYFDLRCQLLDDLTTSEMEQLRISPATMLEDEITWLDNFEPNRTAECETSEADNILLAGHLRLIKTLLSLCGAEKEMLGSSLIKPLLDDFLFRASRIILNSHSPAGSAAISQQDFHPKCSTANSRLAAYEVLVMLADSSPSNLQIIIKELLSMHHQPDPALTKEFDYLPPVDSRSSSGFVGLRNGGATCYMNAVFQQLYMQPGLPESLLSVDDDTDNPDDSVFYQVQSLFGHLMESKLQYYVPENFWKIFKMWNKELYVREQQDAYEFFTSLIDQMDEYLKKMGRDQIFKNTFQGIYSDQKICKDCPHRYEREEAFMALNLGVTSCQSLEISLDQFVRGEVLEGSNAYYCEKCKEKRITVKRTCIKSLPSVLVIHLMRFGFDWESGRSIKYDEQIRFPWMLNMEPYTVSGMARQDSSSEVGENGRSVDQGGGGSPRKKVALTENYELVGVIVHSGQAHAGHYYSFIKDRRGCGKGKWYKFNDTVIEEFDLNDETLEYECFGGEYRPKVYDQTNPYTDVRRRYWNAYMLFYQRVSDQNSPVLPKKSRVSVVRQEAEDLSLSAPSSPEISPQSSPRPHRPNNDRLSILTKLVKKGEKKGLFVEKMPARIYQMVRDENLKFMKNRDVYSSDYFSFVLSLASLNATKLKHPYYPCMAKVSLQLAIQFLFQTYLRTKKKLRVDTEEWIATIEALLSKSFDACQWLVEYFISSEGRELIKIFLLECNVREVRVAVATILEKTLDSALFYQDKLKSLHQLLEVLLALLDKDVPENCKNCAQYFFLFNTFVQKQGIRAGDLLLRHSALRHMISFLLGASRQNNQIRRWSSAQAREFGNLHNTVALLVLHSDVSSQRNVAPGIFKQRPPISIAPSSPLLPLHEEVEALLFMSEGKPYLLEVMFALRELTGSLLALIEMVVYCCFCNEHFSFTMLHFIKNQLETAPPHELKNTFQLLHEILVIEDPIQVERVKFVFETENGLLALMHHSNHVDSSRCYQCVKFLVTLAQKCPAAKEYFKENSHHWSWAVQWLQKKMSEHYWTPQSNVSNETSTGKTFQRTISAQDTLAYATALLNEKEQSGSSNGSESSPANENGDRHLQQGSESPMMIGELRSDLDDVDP

N#Cc1ccc(CNC(=O)CCl)cc1
inactive: [1] -0.0911 | [2] 0.193 | [3] -0.183 | [4] -0.413 | [5] -0.49
